IDE exosite inh: exo-site inhibitors of human IDE, primary screen, biochemical, fluorescence anisotropy, probe displacement | purified IDE, FL-6b probe fluorescence polarization; active compounds read low | AID 1259349, 2017 | Insulin-degrading enzyme (Homo sapiens), P14735 | 17,000 tested, 6.3% active | z-score at 20 µM;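 active = z-score of -3 or lower, meaning strong loss of probe binding signal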;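 note: His-tagged human IDE residues 42-1019 made in E. coli with 30 nM FL-6b probe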
* hit, by the source's call. Many of the other results were omitted from the sample, so hits are more common in it than they were.

Results for COc1ccccc1-c1ccc([C@H]2[C@H]3CN(S(=O)(=O)c4cn(C)cn4)CCCCN3[C@H]2CO)cc1 ?
IDE exosite inh: 0.56

How did COc1ccc(C#Cc2ccc([C@@H]3[C@H]4CN(C(=O)c5ccncc5)CC(=O)N4[C@H]3CO)cc2)cc1 do in these assays?
IDE exosite inh: 3.2

What do the screens show for `C/C=C/c1ccc([C@H]2[C@@H](CO)N(C(=O)Cc3ccccn3)[C@H]2C#N)cc1`?
IDE exosite inh: 0.46

How did COc1cccc(S(=O)(=O)N2C[C@@H]3N[C@H](C2)C3c2ccc(-c3ccccc3F)cc2)c1 (stereo not given in full) do in these assays?
IDE exosite inh: 0.57

How did CC(C)CC#Cc1ccc([C@H]2[C@H](CO)N3C(=O)CN(C(=O)c4cccc(F)c4)C[C@@H]23)cc1 do in these assays?
IDE exosite inh: -0.25

What do the screens show for `Cc1cccc(-c2ccc([C@H]3[C@@H](CO)N4CCCCN(Cc5cccnc5)C[C@H]34)cc2)c1`?
IDE exosite inh: -6.8*

How did Cc1ccccc1-c1ccc([C@@H]2[C@H](CO)N3CCCCN(S(=O)(=O)c4cn(C)cn4)C[C@@H]23)cc1 do in these assays?
IDE exosite inh: -16*

Results for CS(=O)(=O)N1CC(=O)N2[C@H](C1)[C@H](c1ccc(C#Cc3ccccc3)cc1)[C@@H]2CO ?
IDE exosite inh: -5.3*

How did N#Cc1ccc(-c2ccc([C@@H]3[C@H]4CNCC(=O)N4[C@H]3CO)cc2)cc1 do in these assays?
IDE exosite inh: -0.57

What do the screens show for `COc1ccccc1C#Cc1ccc([C@H]2[C@@H](CO)N3CCCCN(S(C)(=O)=O)C[C@@H]23)cc1`?
IDE exosite inh: -10*

What do the screens show for `COCC(=O)N1CC(=O)N2[C@H](CO)[C@H](c3ccc(C#Cc4cccc(OC)c4)cc3)[C@@H]2C1`?
IDE exosite inh: -2.3

Results for COc1ccc(C#Cc2ccc([C@H]3[C@H](CO)N4C(=O)CN(C(=O)c5cccnc5)C[C@@H]34)cc2)cc1 ?
IDE exosite inh: -0.48

What do the screens show for `O=C(Cc1ccccc1)N1CC(=O)N2[C@H](C1)[C@@H](c1ccc(C#Cc3ccccc3)cc1)[C@@H]2CO`?
IDE exosite inh: -2.8

Results for CC(C)CC#Cc1ccc([C@H]2[C@H](CO)N3C(=O)CN(C(=O)Cc4ccccc4)C[C@@H]23)cc1 ?
IDE exosite inh: 1.9

What do the screens show for `C[C@@H]1CN([C@H](C)CO)C(=O)c2ccccc2-c2ccccc2CO[C@H]1CN(C)S(=O)(=O)c1cccs1`?
IDE exosite inh: -0.86

Results for COCC(=O)N1[C@H](CO)[C@H](c2ccccc2-c2cccc(F)c2)[C@@H]1C#N ?
IDE exosite inh: 2

How did CO[C@@H]1CC[C@H]2CCN(C)C(=O)CCCN(C)C(=O)c3cc(C#N)ccc3OC[C@@H]1O2 do in these assays?
IDE exosite inh: 0.42

What do the screens show for `COc1ccc(CNC(=O)C[C@H]2CC[C@@H](NC(=O)CN(C)C)[C@H](CO)O2)cc1`?
IDE exosite inh: 0.92

How did N#C[C@@H]1[C@@H](c2ccc(C#CC3(O)CCCC3)cc2)[C@@H](CO)N1C(=O)C1CC1 do in these assays?
IDE exosite inh: 0.66

How did CN1C(=O)c2cc(NC(=O)Nc3ccc(Cl)cc3)ccc2OC[C@@H]2O[C@H](CC(=O)NCCN3CCCCC3)CC[C@H]21 do in these assays?
IDE exosite inh: -0.35

Results for CN1C(=O)c2cc(NC(=O)Cc3cccs3)ccc2OC[C@H]2O[C@@H](CC(=O)NCCCN3CCOCC3)CC[C@H]21 ?
IDE exosite inh: 0.06

How did C[C@H](CO)N1C[C@H](C)[C@@H](CN(C)S(=O)(=O)c2ccccc2F)Oc2ncc(/C=C/c3ccccc3)cc2C1=O do in these assays?
IDE exosite inh: 0.42

Results for CC(C)CN(C[C@@H]1N[C@@H](CO)[C@@H]1c1ccccc1)C(=O)CN(C)C ?
IDE exosite inh: 3.7

How did O=C(CC1CC1)N1CC(=O)N2[C@H](CO)[C@@H](c3ccc(C#Cc4cccc(F)c4)cc3)[C@@H]2C1 do in these assays?
IDE exosite inh: -2.1

How did C/C=C/c1ccc([C@@H]2[C@@H](CO)N(C(C)=O)[C@H]2CN(CC)C(=O)CN(C)C)cc1 do in these assays?
IDE exosite inh: -1.2

Results for COc1ccc(C#Cc2ccc([C@@H]3[C@H](CO)N4CCCCN(C(=O)Nc5cccc(F)c5)C[C@@H]34)cc2)cc1 ?
IDE exosite inh: 3.1

What do the screens show for `C[C@@H](O)C#Cc1ccc([C@@H]2[C@H](CO)N3CCCCN(C(=O)c4ccc5c(c4)OCO5)C[C@@H]23)cc1`?
IDE exosite inh: 0.47

What do the screens show for `CO[C@@H]1CC[C@@H]2CCOc3c(C#N)cccc3C(=O)N(C)C[C@@H](c3ccccc3)CC(=O)N(C)C[C@H]1O2`?
IDE exosite inh: -0.64

What do the screens show for `COc1ccccc1-c1ccccc1[C@@H]1[C@H](C#N)N(C(=O)C2CCOCC2)[C@H]1CO`?
IDE exosite inh: -1.7

How did Cc1cccc(-c2ccc([C@H]3[C@@H](CO)N4C(=O)CN(C(=O)c5cccnc5)C[C@@H]34)cc2)c1 do in these assays?
IDE exosite inh: -8.6*

How did CCCNC(=O)N1CC(=O)N2[C@H](C1)[C@H](c1ccc(-c3cccc(C)c3)cc1)[C@@H]2CO do in these assays?
IDE exosite inh: -14*

What do the screens show for `CN(C)CC(=O)N1[C@H](C#N)[C@@H](c2ccccc2-c2ccccc2F)[C@H]1CO`?
IDE exosite inh: -0.59

How did COc1cccc(-c2ccc(C3[C@H]4CNC[C@@H]3N4C(=O)Nc3ccc(C(F)(F)F)cc3)cc2)c1 (stereo not given in full) do in these assays?
IDE exosite inh: 2.1

Results for CC(C)[C@@H]1C(=O)N[C@@H](c2ccc(F)cc2)CC=CC[C@H](C)Oc2ccccc2C(=O)N1C (mixture of isomers) ?
IDE exosite inh: 0.4

What do the screens show for `C/C=C/c1ccc([C@@H]2[C@H](C#N)N(C(=O)c3cccnc3)[C@H]2CO)cc1`?
IDE exosite inh: 0.33

Results for O=C(Nc1cc(F)ccc1F)N1CC(=O)N2[C@H](CO)[C@H](c3ccc(-c4cccnc4)cc3)[C@H]2C1 ?
IDE exosite inh: -4.5*

What do the screens show for `COc1cccc(S(=O)(=O)Nc2ccc3c(c2)C(=O)N(C)C[C@H](OC)[C@@H](C)CN(Cc2ccccc2F)[C@@H](C)CO3)c1`?
IDE exosite inh: -0.74

What do the screens show for `O=C(CC1CC1)N1CC(=O)N2[C@H](C1)[C@@H](c1ccc(/C=C/c3ccccc3)cc1)[C@@H]2CO`?
IDE exosite inh: -2

How did CN1C(=O)c2cc(NC(=O)c3cnccn3)ccc2OC[C@@H]2O[C@H](CC(=O)N[C@H]3CCN(Cc4ccccc4)C3)CC[C@@H]21 do in these assays?
IDE exosite inh: -1.8

How did COc1ccccc1-c1ccc([C@H]2[C@H](CO)N3CCCCN(C(=O)c4cccnc4)C[C@@H]23)cc1 do in these assays?
IDE exosite inh: -1.3

What do the screens show for `O=C(c1cnccn1)N1CC(=O)N2[C@H](CO)[C@@H](c3ccc(C#CC4CCCCC4)cc3)[C@H]2C1`?
IDE exosite inh: 0.57

What do the screens show for `COc1ccc(C#Cc2ccc([C@@H]3[C@H]4CN(C(=O)C5CCOCC5)CC(=O)N4[C@H]3CO)cc2)cc1`?
IDE exosite inh: 3.4

What do the screens show for `CC(C)NC(=O)N1CCCCN2[C@H](CO)[C@H](c3ccc(C#C[C@@H](C)O)cc3)[C@@H]2C1`?
IDE exosite inh: 0.6

Screens as filed in PubChem BioAssay.
